# Shown are actives, neighbours in structure and some others; about 2.2% of the full set was active somewhere.
# IL2 activator – qHTS of IL-2 Activators; 360,000 tested, 0.065% active; activation, % (series mostly up to about 46 µM); IL-2 activation reporter assay, cell-based qHTS; stimulated with anti-CD3/CD4/CD28 beads; in transgenic mouse T cells; in the data active = activation above about 50%; inconclusive = mostly about 30% to 49%
#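 Unstimulated transgenic mouse T cells; 60-min compound exposure; bead-based TCR/CD4/CD28 stimulation; 18 h culture, 37 degrees C; dual fluorescence (EGFP, DsRed) plate cytometry.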
# mIDH1 inhibitor – qHTS for Inhibitors of mutant isocitrate dehydrogenase 1 (IDH1): qHTS; Isocitrate dehydrogenase [NADP] cytoplasmic (Homo sapiens), O75874; IDH1-R132H enzyme, NADPH consumption, diaphorase/resazurin fluorescence; Potency, µM (top dose mostly 76.6 µM), actives largely listed as inhibitors; 390,000 tested, 0.093% active; AID 602179, 2012; also: nearly all actives have a fitted effect of over 65% in size
#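 IDH1-R132H (0.5 ug/mL dispensed) in pH 7.5 Tris buffer was preincubated 30 min with compound, then given a substrate mix of 0.016 mM NADPH and 2 mM alpha-KG for 80 min at room temperature; remaining NADPH was read by diaphorase/resazurin fluorescence.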
# BRCA1 expr up – qHTS Assay to Identify Small Molecule Activators of BRCA1 Expression | MCF7-BRCA1-FFLuc reporter, luminescence, 48 h; response scale: scaled: vehicle 0%, 10 µM genistein 100% | Potency, µM (titrated, usually from 46.1 µM), most hits filed as activators | 380,000 tested, 1.1% active | AID 624202, 2012; also: nearly all actives have a fitted effect of over 80% in size
#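 Luminescence from a BRCA1-driven firefly luciferase in MCF7 cells was the read-out, taken 15 min after substrate addition following 48 h compound exposure at 37 °C. Data were normalized to a 10 microM genistein control and DMSO vehicle.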
# TrxR1 substrate – qHTS Assay for Substrates of Mammalian Selenoprotein Thioredoxin Reductase 1 (TrxR1): qHTS | Thioredoxin reductase 1, cytoplasmic (Rattus norvegicus), O89049 | purified TrxR1 substrate turnover, NADPH consumption readout | Potency, µM (highest dose often 114 µM) | 390,000 tested, 0.01% active | AID 588456, 2011; also: nearly all actives have a fitted effect of over 50% in size
# Target sequence (O89049 whole entry, looked up): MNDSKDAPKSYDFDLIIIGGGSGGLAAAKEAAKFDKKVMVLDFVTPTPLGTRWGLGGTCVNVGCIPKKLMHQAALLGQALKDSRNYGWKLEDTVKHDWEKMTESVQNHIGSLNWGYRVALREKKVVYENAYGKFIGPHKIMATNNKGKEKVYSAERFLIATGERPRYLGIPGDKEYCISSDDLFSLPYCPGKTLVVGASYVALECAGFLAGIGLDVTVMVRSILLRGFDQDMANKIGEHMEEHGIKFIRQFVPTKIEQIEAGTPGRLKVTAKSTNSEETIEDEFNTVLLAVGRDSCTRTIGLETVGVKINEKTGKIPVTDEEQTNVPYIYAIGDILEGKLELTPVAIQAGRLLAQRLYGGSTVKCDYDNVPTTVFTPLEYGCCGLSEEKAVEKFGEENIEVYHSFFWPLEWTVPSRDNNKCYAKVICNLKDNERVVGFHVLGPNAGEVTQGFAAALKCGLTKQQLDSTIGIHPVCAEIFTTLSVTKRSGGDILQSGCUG
#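 Rat TrxR1, dispensed at 90 nM, was prereduced with 400 uM NADPH (final) for 5 min at ~22 deg C, then incubated with compound 15 min before 400 uM selenite. A first-read NADPH fluorescence drop versus no-compound background flagged substrates.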
# TrxR1 inh – qHTS Assay for Inhibitors of Mammalian Selenoprotein Thioredoxin Reductase 1 (TrxR1): qHTS | recombinant rTrxR1, NADPH fluorescence consumption, selenite substrate | 390,000 tested, 1% active | Thioredoxin reductase 1, cytoplasmic (Rattus norvegicus), O89049 | AID 588453, 2011 | Potency, µM (highest dose often 114 µM), hits mostly inhibitors; also: nearly all actives have a fitted effect of over 65% in size
#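 Rat TrxR1 (90 nM in the dispensed reagent) was pre-reduced with 400 uM NADPH for 5 min at room temperature, then incubated with compound for 15 min. After 400 uM selenite was added, NADPH fluorescence (Ex 340/Em 450 nm) was followed for 8 min.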
# Giardia kill – Small Molecules that selectively kill Giardia lamblia: qHTS. Giardia lamblia trophozoite viability. activity change, % at 7.66 µM, hits read low. 340,000 tested, 0.15% active. AID 540267, 2011; in the data active = activity change below about -80%; inconclusive = between about -30% and that limit;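 also: parasites exposed to compound for two days anaerobically before the ATP read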
#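 Giardia trophozoites, 100 cells per well, were exposed to compounds for 48 hrs at 37 deg C under anaerobic conditions; viability was then read as ATP content by bioluminescence after 15-30 min at room temperature.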
# Numbers stand for hits; – = inactive; ? = inconclusive; · = no result shown; [ ] = another dose, or the depositor's remark. Unless noted, calls follow the shape of the dose curve; as a rule, active = well fitted curve in the direction sought with a large enough effect; inconclusive = small, poorly fitted or top-dose-only effect, or another doubt; inactive = no such curve, though single readings can be large; an effect the other way counts as inactive or inconclusive.
SMILES,IL2 activator,mIDH1 inhibitor,BRCA1 expr up,TrxR1 substrate,TrxR1 inh,Giardia kill
Cc1ccc(C(=O)c2no[n+]([O-])c2C(=O)c2ccc(C)cc2)cc1,–,–,–,–,0.891µM,–
O=C(NCC1CCCO1)Nc1cc(Cl)cc(Cl)c1 (configuration not stated),–,–,–,–,–,–
COC(=O)Cn1c(=NC(=O)CCS(=O)(=O)c2ccccc2)sc2c(OC)ccc(OC)c21,–,–,–,–,28.2µM,–
COc1ccc(/C=C/C(=O)Nc2nc3n(n2)C(c2ccccc2)C=C(c2ccccc2)N3)cc1 (configuration not stated),·,–,·,–,–,·
CC(=O)c1ccc(OCC(O)Cn2nnc3ccccc32)cc1 (configuration not stated),–,–,?,–,–,–
O=C(NCc1cccnc1)c1ccc([N+](=O)[O-])o1,–,–,–,–,–,-90
Cc1ccc(C(=O)CCS(=O)(=O)c2ccc(F)cc2)cc1,–,–,–,–,1.12µM,–
CC(=O)c1cccc(NC(=O)c2nc3ccccc3n(C)c2=O)c1,·,–,·,–,–,·
CCOc1cc(/C=C\[N+](=O)[O-])ccc1OCC(=O)N1CCOCC1,–,–,–,–,8.91µM,–
O=C(c1cccs1)N1CCc2ccccc21,–,–,7.9µM,–,–,–
CCOc1ccc(-c2n[nH]c(C(=O)NN)c2C)cc1,–,–,10µM,–,–,–
CCC(=O)Nc1nnc(S(=O)(=O)N(C)Cc2ccco2)s1,–,–,–,–,?,–
CS/C(=C\[N+](=O)[O-])Nc1ccccc1,–,–,–,–,1.3µM,–
O=C(Nc1ccc(-c2nc3ncccc3o2)cc1)c1ccc([N+](=O)[O-])o1,–,–,–,–,–,-94
CN1c2ccccc2N(C)C1(C)c1ccccc1,–,–,–,–,?,–
COC(=O)c1ccc(Cl)cc1NC(=O)/C=C/c1ccc(C)o1,–,–,–,–,–,–
CCOc1cc(/C=N/NC(=O)Nc2ccccc2)ccc1O,–,–,11µM,–,–,?
Oc1ccc(N=Cc2cc(Br)c(N3CCOCC3)o2)cc1,–,–,–,–,32µM,–
COc1cc(-c2cc(OC)c3c(C)oc(C)c3c(=O)c2)ccc1OC(=O)c1cccc(Cl)c1,·,–,·,–,–,·
Cc1cccc(Cc2c(C)nc3nc(SCc4cccc(F)c4)nn3c2C)c1,·,–,·,–,–,·
CCN1CCN(Cc2nc3cc(NC(=O)c4cc(OC)c(OC)c(OC)c4)ccc3n2CC)CC1,·,–,·,–,–,·
CCCNC(=O)c1ccc(Cn2cc(-c3ccc(OC)cc3)nc2C(C)N)cc1 (configuration not stated),–,–,11µM,–,–,–
COc1ccc(C2C(C(=O)/C=C/c3ccco3)=C(O)C(=O)N2CCN2CCOCC2)cc1 (configuration not stated),–,–,–,–,–,–
Cc1nc2nncn2c(NCc2ccc(Cl)cc2)c1C,·,–,·,–,–,·
Cc1cc(Cl)ccc1NC(=S)Nc1cccnc1,–,–,–,–,28µM,–
SMILES,IL2 activator,mIDH1 inhibitor,BRCA1 expr up,TrxR1 substrate,TrxR1 inh,Giardia kill
Cc1ccc(NC(=O)C2CCCN(S(=O)(=O)c3cccc4cccnc34)C2)c(Br)c1 (configuration not stated),·,–,·,–,–,·
CCC(Sc1nc(C)cc(C)n1)C(=O)NC1=NN=C(c2ccc(C)cc2)CS1 (configuration not stated),–,46.5µM,–,–,–,–
O=C(Cn1c(=O)n(-c2ccc(Cl)cc2)c(=O)c2sc3ccccc3c21)NC1CCCCC1,·,–,–,–,–,·
C=CC(C)=C[C@@]1(C)SC(=O)C(C)=C1O,·,·,·,–,–,·
COc1ccccc1OCC(=O)Nc1nc(-c2ccc(Br)cc2)ns1,·,–,·,–,–,·
Cc1cc(N2CCCCC2)nc(SCC(=O)c2ccccc2)n1,–,–,10µM,–,–,–
CCOc1ccc(NC(=O)c2cnn(-c3ccc(C)c(C)c3)c2C2CCN(C(=O)OC(C)(C)C)CC2)cc1,·,–,·,–,–,·
O=[N+]([O-])c1nn(-c2ccccc2)[n+]([O-])c1N1CCN(c2ccccc2F)CC1,–,–,–,–,–,-89.3
CCOc1cc(/C=C(\C#N)C(=O)Nc2ccccn2)ccc1O,–,–,–,–,25µM,–
Cc1cc(Br)c(NC(=O)CCl)c(Br)c1,–,–,–,–,?,–
O=C1CC(N(O)c2ccccc2)C(=O)N1c1ccc(Cl)c(Cl)c1 (configuration not stated),–,–,–,–,–,–
O=C(O)c1cc(N(Cc2ccccc2O)Cc2ccccc2O)ccc1O,·,·,·,–,40µM,–
O=C(N/N=C/c1c(F)cccc1Cl)c1cc(C2CC2)[nH]n1,–,–,11µM,–,–,–
CC(=O)n1cc(Nc2ccc([N+](=O)[O-])cc2)c2ccccc21,–,–,–,–,–,–
O=c1c2c3c(sc2ncn1/N=C/c1ccco1)CCCC3,–,–,–,–,–,–
Cc1c(CC(=O)NCC(=O)O)c(=O)oc2cc3c(cc12)CCC(C)(C)O3,–,–,–,–,–,–
C/C(=N\NC(=O)c1ccc(N2CCCC2=O)cc1)c1ccccc1,–,–,–,–,–,–
CN(N=Nc1ccc([N+](=O)[O-])cc1)c1ccccc1,–,–,3.55µM,–,–,–
O=C1CN(C(=O)Cc2ccc(F)cc2)C(c2ccccc2)c2cc(Br)ccc2N1 (configuration not stated),·,–,·,–,–,·
Cc1ccc(/C=C2\SC(=S)N(/N=C/c3cc([N+](=O)[O-])ccc3O)C2=O)o1,–,–,–,–,22µM,–
Cc1cc(C)cc(N2C(=O)C=CC2=O)c1,–,–,–,–,1.1µM,–
O=S(=O)(NCC1CCCO1)c1ccccc1 (configuration not stated),–,–,–,–,–,–
COc1ccccc1CNc1nccn(-c2ccccc2)c1=O,·,–,–,–,–,·
CCCCNC(=O)[C@@H]1CC=C[C@@H]2CCN(Cc3ccc(OC)c(OC)c3)C(=O)[C@@H]21,·,·,·,–,–,·
COc1ccccc1NC(=O)C1CCN(c2cnccn2)CC1,·,–,–,–,–,·

# Screens deposited in PubChem BioAssay by National Center for Advancing Translational Sciences (NCATS).
